Design in all cases: scale not given: direction of the effect not stated beside the values
Assay [1] concerns the target Protein translocase subunit SecA (Escherichia coli (strain K12)) (UniProt P10408). As to the kind of experiment: Assay to Identify E. coli SecA ATPase Inhibitors. The class given is functional. Particulars: 30 µM.
Assay [2] deals with T1, Ubiquitin-activating enzyme e1, putative (Leishmania donovani (strain BPK282A1)) (UniProt E9BSI1).
T1 sequence (whole entry): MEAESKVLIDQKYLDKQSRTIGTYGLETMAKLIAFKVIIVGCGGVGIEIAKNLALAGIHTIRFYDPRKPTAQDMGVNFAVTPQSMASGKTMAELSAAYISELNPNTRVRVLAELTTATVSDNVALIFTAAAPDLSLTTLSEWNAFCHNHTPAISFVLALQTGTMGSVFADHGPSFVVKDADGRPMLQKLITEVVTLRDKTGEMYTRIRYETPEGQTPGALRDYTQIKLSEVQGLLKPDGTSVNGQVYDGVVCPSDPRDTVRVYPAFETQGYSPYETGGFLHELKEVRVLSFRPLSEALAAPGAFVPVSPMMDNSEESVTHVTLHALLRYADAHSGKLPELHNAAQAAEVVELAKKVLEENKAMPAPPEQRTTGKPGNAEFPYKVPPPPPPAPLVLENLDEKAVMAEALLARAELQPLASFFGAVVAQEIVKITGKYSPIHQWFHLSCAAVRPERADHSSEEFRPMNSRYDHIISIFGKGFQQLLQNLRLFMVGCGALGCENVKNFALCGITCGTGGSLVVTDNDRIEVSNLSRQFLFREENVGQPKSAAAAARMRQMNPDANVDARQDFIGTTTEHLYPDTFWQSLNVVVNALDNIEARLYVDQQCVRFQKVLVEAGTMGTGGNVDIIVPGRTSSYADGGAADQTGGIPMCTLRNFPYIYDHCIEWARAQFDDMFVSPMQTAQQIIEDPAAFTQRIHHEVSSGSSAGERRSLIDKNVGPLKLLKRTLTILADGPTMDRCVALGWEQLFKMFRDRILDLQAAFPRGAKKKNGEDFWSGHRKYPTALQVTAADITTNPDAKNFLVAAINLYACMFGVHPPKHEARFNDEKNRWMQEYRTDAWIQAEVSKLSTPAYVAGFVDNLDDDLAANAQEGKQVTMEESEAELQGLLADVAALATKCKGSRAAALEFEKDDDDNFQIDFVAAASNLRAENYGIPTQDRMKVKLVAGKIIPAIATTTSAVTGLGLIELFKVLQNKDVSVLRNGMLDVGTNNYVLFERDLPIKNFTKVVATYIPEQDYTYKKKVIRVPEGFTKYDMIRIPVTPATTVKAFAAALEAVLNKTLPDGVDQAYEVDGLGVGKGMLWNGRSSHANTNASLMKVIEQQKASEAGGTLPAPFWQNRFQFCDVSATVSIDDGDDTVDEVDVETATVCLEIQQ
The experiment in a line: Leishmania donovani Ubiquitin Activating Enzyme (LdE1). It counts as functional. To be noted: 30 µM.

Assay [3] has as its target AMP-activated protein kinase, AMPK (Homo sapiens) (UniProt P54646+O43741+P54619+Q9UGJ0+Q9Y478+Q13131+Q9UGI9). As to the kind of experiment: AMP-dependent Kinase enzyme assay. An in vitro enzyme assay that detects ADP turnover that is directly proportional to AMPK activity. This uses naive AMPK that is activated during the assay with MK-8722. The class given is functional. To be noted: 30 µM.

Assay [4] has as its target Sialic acid-binding Ig-like lectin 9 (Homo sapiens) (UniProt Q9Y336). As to the kind of experiment: Hs-Siglec9 ALPHAscreen SOP 20170721. Particulars: 10 µM. (In Alpha technology, singlet oxygen from a donor bead excites a nearby acceptor bead.)
Assay [5] concerns Trypanosoma cruzi. As to the kind of experiment: Trypanosoma cruzi phosphomannomutase and mannose-1-phosphate guanylyltransferase assay. It counts as functional. Particulars: 10 µM.
The target of assay [6] is T2, Arginase-2, mitochondrial (Homo sapiens) (UniProt P78540).
T2 sequence (whole entry): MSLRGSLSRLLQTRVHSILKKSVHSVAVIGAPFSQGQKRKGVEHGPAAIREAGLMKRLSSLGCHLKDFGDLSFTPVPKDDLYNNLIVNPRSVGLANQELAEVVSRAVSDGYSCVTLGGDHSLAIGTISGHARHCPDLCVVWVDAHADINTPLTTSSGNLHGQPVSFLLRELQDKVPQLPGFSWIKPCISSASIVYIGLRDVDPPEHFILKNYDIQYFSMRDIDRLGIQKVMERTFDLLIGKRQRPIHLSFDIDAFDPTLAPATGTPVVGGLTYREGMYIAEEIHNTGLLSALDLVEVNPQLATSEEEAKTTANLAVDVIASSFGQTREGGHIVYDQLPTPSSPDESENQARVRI
As to the kind of experiment: in vitro enzyme assay to detect the production of urea directly proportional to the activity of Arginase II. Note: in the data most compounds retested in dose-response had high values. It counts as functional. To be noted: 33.3 µM.

For assay [7], the target named is T3, Proteasome subunit beta (Trypanosoma cruzi) (UniProt O96673).
T3 sequence (whole entry): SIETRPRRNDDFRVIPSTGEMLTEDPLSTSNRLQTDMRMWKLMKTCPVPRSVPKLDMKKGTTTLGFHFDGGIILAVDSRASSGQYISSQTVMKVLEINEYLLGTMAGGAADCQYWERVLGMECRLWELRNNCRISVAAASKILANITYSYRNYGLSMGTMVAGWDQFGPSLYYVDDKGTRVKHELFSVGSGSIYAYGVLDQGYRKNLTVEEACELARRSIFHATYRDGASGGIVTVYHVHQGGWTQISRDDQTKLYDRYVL
As to the kind of experiment: Trypanosoma cruzi proteasome chymotrypsin-like activity (TcProtChymo) assay. Note: in the data most compounds retested in dose-response had high values. To be noted: 9.37 µM. The class given is functional.

For assay [8], the species on record is Homo sapiens. As to the kind of experiment: To identify inhibition of the IFN signalling (Jak-Stat) pathway via expression of an eGFP reporter gene under the control of an IFN-stimulated response element (ISRE) containing MxA promoter. It counts as functional. To be noted: 30 µM. A general note: Reporter assays use an easily measured gene product as a stand-in for the process of interest.

Assay [9] concerns the target T4, Tyrosyl-tRNA synthetase, putative (Trypanosoma cruzi (strain CL Brener)) (UniProt Q4DSP6).
T4 sequence (whole entry): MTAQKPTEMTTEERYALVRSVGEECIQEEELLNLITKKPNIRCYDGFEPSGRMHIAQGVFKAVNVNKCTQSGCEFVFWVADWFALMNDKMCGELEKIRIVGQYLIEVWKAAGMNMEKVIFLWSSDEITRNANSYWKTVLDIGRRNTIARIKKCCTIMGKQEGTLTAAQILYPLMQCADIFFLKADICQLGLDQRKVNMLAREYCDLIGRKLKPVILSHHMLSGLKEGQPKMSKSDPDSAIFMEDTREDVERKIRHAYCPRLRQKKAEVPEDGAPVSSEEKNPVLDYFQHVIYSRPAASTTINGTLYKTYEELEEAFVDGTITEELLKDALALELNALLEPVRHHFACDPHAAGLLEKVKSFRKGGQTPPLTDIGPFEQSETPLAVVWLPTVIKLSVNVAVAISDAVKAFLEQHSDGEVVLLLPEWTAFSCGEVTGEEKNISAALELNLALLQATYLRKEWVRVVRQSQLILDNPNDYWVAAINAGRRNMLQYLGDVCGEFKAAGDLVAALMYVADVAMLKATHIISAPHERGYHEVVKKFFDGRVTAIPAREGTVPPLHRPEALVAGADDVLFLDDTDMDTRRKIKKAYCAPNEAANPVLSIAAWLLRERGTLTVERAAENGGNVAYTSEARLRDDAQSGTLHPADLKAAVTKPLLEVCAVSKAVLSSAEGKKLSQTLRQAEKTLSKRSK
The experiment in a line: Trypanosoma cruzi tyrosyl tRNA synthetase (TcYRS) _High Tyrosine SOP. Note: in the data most compounds retested in dose-response had high values. It counts as functional. Particulars: 30 µM.

Assay [10] addresses T4, Tyrosyl-tRNA synthetase, putative (Trypanosoma cruzi (strain CL Brener)). As to the kind of experiment: Trypanosoma cruzi tyrosyl tRNA synthetase (TcYRS) SOP. It counts as functional. To be noted: 30 µM.
Assay [11] concerns the target Chromo domain-containing protein 1 (Saccharomyces cerevisiae (strain ATCC 204508 / S288c) (Baker's yeast)) (UniProt P32657). As to the kind of experiment: ScCHD-1 Enzyme Inhibition Assay. Note: in the data most compounds retested in dose-response had high values. It counts as functional. To be noted: 30 µM.

For some of these results: Measured potencies and affinities stand elsewhere.

Chain of Protein translocase subunit SecA (Escherichia coli (strain K12)) (P10408 whole entry): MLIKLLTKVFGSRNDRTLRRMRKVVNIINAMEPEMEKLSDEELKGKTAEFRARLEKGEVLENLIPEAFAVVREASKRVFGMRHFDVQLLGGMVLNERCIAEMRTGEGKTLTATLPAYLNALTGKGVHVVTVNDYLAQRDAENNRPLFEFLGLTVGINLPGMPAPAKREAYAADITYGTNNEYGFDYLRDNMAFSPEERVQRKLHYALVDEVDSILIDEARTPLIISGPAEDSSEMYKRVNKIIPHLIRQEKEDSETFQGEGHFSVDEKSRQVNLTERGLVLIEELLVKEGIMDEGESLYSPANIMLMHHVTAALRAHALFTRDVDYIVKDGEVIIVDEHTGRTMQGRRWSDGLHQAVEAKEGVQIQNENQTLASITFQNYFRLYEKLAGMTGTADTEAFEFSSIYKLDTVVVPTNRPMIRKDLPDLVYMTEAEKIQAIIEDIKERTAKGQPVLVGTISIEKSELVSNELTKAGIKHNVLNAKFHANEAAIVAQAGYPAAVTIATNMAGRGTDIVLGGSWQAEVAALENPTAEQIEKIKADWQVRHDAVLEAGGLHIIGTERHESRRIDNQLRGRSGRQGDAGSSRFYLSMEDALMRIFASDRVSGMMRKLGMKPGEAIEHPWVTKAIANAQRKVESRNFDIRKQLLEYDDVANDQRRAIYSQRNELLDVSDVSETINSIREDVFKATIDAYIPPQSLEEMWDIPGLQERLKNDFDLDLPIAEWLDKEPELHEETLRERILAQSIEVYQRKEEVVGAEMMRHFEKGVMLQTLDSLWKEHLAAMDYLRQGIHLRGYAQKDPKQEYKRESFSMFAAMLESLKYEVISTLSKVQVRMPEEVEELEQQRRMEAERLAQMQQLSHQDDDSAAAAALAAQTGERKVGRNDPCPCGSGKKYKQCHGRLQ
Chain of Chromo domain-containing protein 1 (Saccharomyces cerevisiae (strain ATCC 204508 / S288c) (Baker's yeast)) (P32657 whole entry, the tested form may be a part): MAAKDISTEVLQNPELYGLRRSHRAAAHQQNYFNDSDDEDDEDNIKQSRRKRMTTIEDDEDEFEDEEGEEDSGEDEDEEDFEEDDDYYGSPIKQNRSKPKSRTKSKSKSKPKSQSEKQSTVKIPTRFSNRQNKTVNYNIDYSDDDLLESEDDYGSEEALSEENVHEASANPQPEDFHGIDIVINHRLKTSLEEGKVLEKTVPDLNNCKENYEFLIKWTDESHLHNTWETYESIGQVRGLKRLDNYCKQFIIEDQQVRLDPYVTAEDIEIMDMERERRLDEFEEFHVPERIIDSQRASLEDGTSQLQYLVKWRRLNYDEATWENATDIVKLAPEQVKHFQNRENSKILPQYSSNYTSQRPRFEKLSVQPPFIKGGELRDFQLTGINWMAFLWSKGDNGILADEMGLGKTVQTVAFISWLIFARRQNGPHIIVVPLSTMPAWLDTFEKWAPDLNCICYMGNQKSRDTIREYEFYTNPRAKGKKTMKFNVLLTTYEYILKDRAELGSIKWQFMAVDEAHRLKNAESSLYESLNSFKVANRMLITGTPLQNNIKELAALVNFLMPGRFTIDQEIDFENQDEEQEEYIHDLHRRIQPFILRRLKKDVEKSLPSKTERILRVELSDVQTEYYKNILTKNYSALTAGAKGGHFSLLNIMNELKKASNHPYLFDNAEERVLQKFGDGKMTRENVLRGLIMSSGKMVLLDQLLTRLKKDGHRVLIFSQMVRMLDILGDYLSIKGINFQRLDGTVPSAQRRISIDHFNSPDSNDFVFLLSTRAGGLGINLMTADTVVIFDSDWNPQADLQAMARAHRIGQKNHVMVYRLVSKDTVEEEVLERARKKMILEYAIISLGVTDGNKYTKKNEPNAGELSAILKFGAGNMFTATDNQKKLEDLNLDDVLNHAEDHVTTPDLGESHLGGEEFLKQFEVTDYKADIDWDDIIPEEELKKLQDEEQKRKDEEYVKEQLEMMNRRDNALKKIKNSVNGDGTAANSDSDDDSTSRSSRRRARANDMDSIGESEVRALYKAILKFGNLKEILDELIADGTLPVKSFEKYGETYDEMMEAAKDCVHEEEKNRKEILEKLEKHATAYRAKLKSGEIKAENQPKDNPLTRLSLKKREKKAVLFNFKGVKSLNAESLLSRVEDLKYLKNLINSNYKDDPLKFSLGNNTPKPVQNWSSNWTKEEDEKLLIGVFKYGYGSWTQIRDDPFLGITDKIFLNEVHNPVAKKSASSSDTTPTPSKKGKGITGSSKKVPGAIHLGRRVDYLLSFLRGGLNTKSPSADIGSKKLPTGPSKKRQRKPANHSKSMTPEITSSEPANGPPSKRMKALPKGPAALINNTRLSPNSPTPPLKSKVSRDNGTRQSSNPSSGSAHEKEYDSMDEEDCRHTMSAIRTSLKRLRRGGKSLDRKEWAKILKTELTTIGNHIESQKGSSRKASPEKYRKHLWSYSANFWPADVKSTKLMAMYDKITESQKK
Chain of Sialic acid-binding Ig-like lectin 9 (Homo sapiens) (Q9Y336 whole entry): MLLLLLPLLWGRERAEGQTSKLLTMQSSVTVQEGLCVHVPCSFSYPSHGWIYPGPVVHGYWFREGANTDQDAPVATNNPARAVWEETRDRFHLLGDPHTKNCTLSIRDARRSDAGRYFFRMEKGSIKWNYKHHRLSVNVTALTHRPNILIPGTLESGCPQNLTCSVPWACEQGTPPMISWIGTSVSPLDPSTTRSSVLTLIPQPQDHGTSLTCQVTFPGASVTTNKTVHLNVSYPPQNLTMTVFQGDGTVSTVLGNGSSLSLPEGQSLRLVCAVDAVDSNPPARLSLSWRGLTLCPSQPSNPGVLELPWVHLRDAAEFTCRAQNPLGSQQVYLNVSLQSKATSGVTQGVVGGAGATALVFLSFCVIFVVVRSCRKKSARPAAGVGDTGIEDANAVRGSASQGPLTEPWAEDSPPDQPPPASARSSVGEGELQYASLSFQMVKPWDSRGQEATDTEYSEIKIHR

For `Cc1cnn(CC2CCCN2C(=O)CCCc2nc(C)no2)c1` (stereo unspecified), the Percent Effect in assay [1] was -1.89%; in assay [2], 13.2%; in [3], 1.65%; in [4], -10.6%; in assay [5], -3.21%; in assay [6] it was -3.55%. Moreover, the Percent Effect was 4.89% in assay [7]; 27.9% in [8]; 1.06% in assay [9]; 10.4% in [10]; -6.12% in assay [11].

Turning to `Cc1oc(C(=O)O)cc1S(=O)(=O)Nc1cc(Cl)ccc1F`, the Percent Effect in [1] was -4.85%; in assay [2], 5.2%; in [3] it was -3.17%; in assay [4] it was 6.3%; in assay [5], 0.374%; in [6], -1.42%. The Percent Effect in assay [7] is -6.59%; in assay [8], 2.33%; in assay [9], 3.88%; in assay [10] it was 2.44%; in assay [11] it was -4.3%.

Take `Cc1noc(NC(=O)c2ccc(C)c(F)c2)n1`: the Percent Effect in [1] is -3.93%; in assay [2], 20.2%; in assay [3] it was 3.63%; in [4], -2.91%; in assay [5] it was 4.63%; in [6], 0%. The Percent Effect in assay [7] is 11.7%; in assay [8], 64%; in assay [9], 9.36%; in assay [10] it was 26.6%; in assay [11] it was -5.98%.

Turning to `c1ccc(C2CCCN2Cc2nnnn2C2CC2)cc1` (stereo unspecified), the Percent Effect in [1] was -4.62%; in [2] it was -6.94%; in assay [3], -1.81%; in assay [4], -5.25%; in assay [5] it was -3.01%; in [6] it was -1.32%. Further, the Percent Effect was 9.12% in [7]; -12.1% in [8]; 3.16% in assay [9]; 0% in assay [10]; 7.75% in assay [11].

As for `Cc1ccoc1C(=O)NCC(Cc1ccc(F)cc1)C(N)=O` (stereo unspecified), the Percent Effect in assay [1] was -1.94%; in assay [2], 18.2%; in [3], 4.14%; in [4], 0.338%; in assay [5], 3.62%; in assay [6], 4.42%. Moreover, the Percent Effect in assay [7] is 15.3%; in assay [8], -1.29%; in assay [9], 7.62%; in assay [10], 23.5%; in [11], -14.3%.

In the case of `CCCS(=O)(=O)NCc1cccnc1OCC`, the Percent Effect was 0.771% in assay [1]; 2.6% in assay [2]; -1.14% in assay [3]; 3.55% in assay [4]; 1.28% in assay [5]; -5.52% in assay [6]. For the same compound, the Percent Effect was 6.32% in assay [7]; 13.3% in assay [8]; 1.07% in assay [9]; -1.24% in assay [10]; -7.12% in assay [11].

Take `Cc1cc(-c2nnn(CCNS(C)(=O)=O)n2)ccc1F`: the Percent Effect was -6.86% in assay [1]; 5.48% in assay [2]; 0.593% in [3]; 2.92% in assay [4]; 3.17% in [5]; 0.399% in [6]. Further, the Percent Effect in assay [7] was 4.71%; in [8], 17.4%; in [9], 9.38%; in [10], 18.5%; in assay [11], -2.42%.

As for `Cc1ccc(C(=O)N(C)Cc2cc(Br)cs2)c(=O)[nH]1`, the Percent Effect in [1] was 1.09%; in assay [2] it was 7.89%; in [3], 5.18%; in assay [4], -2.8%; in [5], -3.8%; in assay [6], -3.55%. The Percent Effect was 23.3% in assay [7]; 0.327% in assay [8]; 5.32% in assay [9]; 7.79% in [10]; -3.78% in assay [11].

`CCc1nc2n(n1)CC(NCc1noc(-c3ccccc3)n1)CC2` (stereo unspecified): the Percent Effect in assay [1] is -5.91%; in [2], 5.26%; in assay [3], -5.76%; in assay [4], 10.4%; in assay [5] it was 9.06%; in assay [6], 2.52%. Moreover, the Percent Effect is -2.28% in [7]; -13.2% in [8]; 3.45% in assay [9]; 16.1% in assay [10]; -6.43% in [11].

For the compound `Cc1nc(C(=O)N2CCCC2c2c(C)nn(C)c2C)ccc1C#N` (stereo unspecified), the Percent Effect in [1] is -5.64%; in assay [2] it was -1.27%; in assay [3] it was 7.49%; in assay [4], 4.58%; in assay [5], -2.36%; in assay [6], 1.07%. In addition, the Percent Effect in assay [7] was determined as 16.1%; in [8] it was 4.46%; in assay [9] it was 0%; in assay [10], 2.53%; in assay [11] it was 10.7%.

As for `CCC(=O)N1CCc2[nH]cnc2C12CCN(C(=O)CCS(C)(=O)=O)CC2`, the Percent Effect in assay [1] is 1.36%; in assay [2] it was 6.94%; in [3], -9.27%; in assay [4], 3.42%; in assay [5] it was 4.37%; in assay [6] it was 23.4%. The Percent Effect in assay [7] was 19.1%; in [8], 22.1%; in assay [9], 5.26%; in assay [10], 7.69%; in assay [11], -2.55%.
